10 molecules from the supplement of paper PMC8285479 can be followed below.

The test deals with NCI-H1944. The test is described as follows: normalised cell viability (NPI; 0 = phenylarsine oxide control, 1 = DMSO control) (fraction of DMSO control); NCI-H1944 is a non-small cell lung cancer line; higher = more viable cells (less compound toxicity). The settings on record: 6 days.
[1] abbreviates: glucocorticoid arm: hydrocortisone 2.75 uM co-treatment, compound 1 µM.
[2] abbreviates: glucocorticoid arm: hydrocortisone 2.75 uM co-treatment, compound 5 µM.
The mark [3] stands for this setting: glucocorticoid arm: hydrocortisone 2.75 uM pre-treated 2 days and continued, compound 1 µM.
The mark [4] stands for this setting: glucocorticoid arm: hydrocortisone 2.75 uM pre-treated 2 days and continued, compound 5 µM.
The mark [5] stands for this setting: glucocorticoid arm: vehicle, compound 1 µM.
Setting [6] is: glucocorticoid arm: vehicle, compound 5 µM.

Each structure is given as a SMILES string. ± gives the standard deviation of the averaged measurements. Whole data set: some 1,900 compounds, median “normalised cell viability (NPI; 0 = phenylarsine oxide control, 1 = DMSO control)” near 1, cut for the lowest 2% near 0.039. Shown is part of a subset that was picked to be rich in the lowest values.
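Note: CTB read-out in 384-well plates, triplicate wells, NPI normalised per plate against 1 µM phenylarsine oxide (0) and 0.1% DMSO (1) controls.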

For the molecule `Cc1ccc([N+](=O)[O-])cc1S(=O)(=O)N(C)/N=C/c1cnc2ccc(Br)cn12`, the normalised cell viability reads like this: under setting [1], 0.025 ± 0.0023; under setting [2], 0.0304 ± 0.0032; under setting [3], 0.0674 ± 0.0086; under setting [4], 0.0802 ± 0.022; under setting [5], 0.0104 ± 0.005; under setting [6], 0.00623 ± 0.0011.

Take `Cc1ccc([N+](=O)[O-])cc1S(=O)(=O)N(C)C`: the normalised cell viability is 1 ± 0.018 under setting [1]; 0.9945 ± 0.0095 under setting [2]; 1 ± 0.011 under setting [3]; 0.978 ± 0.028 under setting [4]; 1.004 ± 0.0094 under setting [5]; 1.007 ± 0.0052 under setting [6].

Regarding `CCCCC/C=C\C[C@@H](O)/C=C/c1cccc(C[C@@H](O)CCCCO)n1`, the normalised cell viability is 1.005 ± 0.0081 under setting [1]; 1.05 ± 0.04 under setting [2]; 1.01 ± 0.015 under setting [3]; 1.04 ± 0.011 under setting [4]; 1.013 ± 0.0058 under setting [5]; 1.027 ± 0.0058 under setting [6].

For the molecule `OC[C@H]1O[C@@H](n2cnc3c(N[C@H]4CCC[C@@H]4O)ncnc32)[C@H](O)[C@@H]1O`, the normalised cell viability was 1.017 ± 0.0058 under setting [1]; 1.01 ± 0.027 under setting [2]; 1.01 ± 0.01 under setting [3]; 1.01 under setting [4]; 0.993 ± 0.015 under setting [5]; 0.9927 ± 0.0095 under setting [6].

For `CC[n+]1c(/C=C/C=C2/N(C)c3ccccc3C2(C)C)sc2ccccc21`, the normalised cell viability by setting is: under setting [1], 0.467 ± 0.026; under setting [2], 0.434 ± 0.017; under setting [3], 0.901 ± 0.032; under setting [4], 0.798 ± 0.02; under setting [5], 0.237 ± 0.0069; under setting [6], 0.112 ± 0.0067.

`NC(N)=N[C@@H](CCC(=O)O)C(=O)O` [alpha-Guanidinoglutaric acid]: the normalised cell viability under setting [1] worked out at 1.01 ± 0.01; the normalised cell viability under setting [2] came to 0.983 ± 0.01; the normalised cell viability under setting [3] came out at 1.006 ± 0.0063; the normalised cell viability under setting [4] was found to be 1.01 ± 0.021; the normalised cell viability under setting [5] amounted to 0.9917 ± 0.0038; the normalised cell viability under setting [6] came out at 1.002 ± 0.0072.

In the case of `CCCCCCCCOc1ccccc1C(=O)Nc1ccc(C(=O)OCC[N+](C)(CC)CC)cc1` [Otilonium Bromide], the normalised cell viability under setting [1] turned out to be 1.03 ± 0.01; the normalised cell viability under setting [2] turned out to be 1.03 ± 0.026; the normalised cell viability under setting [3] was 1.01 ± 0.026; the normalised cell viability under setting [4] came to 1.03 ± 0.025; the normalised cell viability under setting [5] came out at 1.007 ± 0.0058; the normalised cell viability under setting [6] is 1.003 ± 0.0058.

As for `CC[C@@H]1C(=O)N(C)c2cnc(Nc3ccc(C(=O)NC4CCN(C)CC4)cc3OC)nc2N1C1CCCC1`, the normalised cell viability is, setting by setting: under setting [1], 0.535 ± 0.026; under setting [2], 0.4 ± 0.057; under setting [3], 0.797 ± 0.042; under setting [4], 0.592 ± 0.083; under setting [5], 0.0889 ± 0.011; under setting [6], 0.0658 ± 0.0046.

As to `CC[C@@H]1C(=O)N(C)c2cnc(Nc3ccc(C(=O)N[C@H]4CC[C@H](N5CCN(CC6CC6)CC5)CC4)cc3OC)nc2N1C(C)C` [BI6727 (Volasertib)], the normalised cell viability under setting [1] came to 0.346 ± 0.023; the normalised cell viability under setting [2] came to 0.201 ± 0.025; the normalised cell viability under setting [3] was found to be 0.58 ± 0.017; the normalised cell viability under setting [4] amounted to 0.213 ± 0.15; the normalised cell viability under setting [5] was 0.0771 ± 0.019; the normalised cell viability under setting [6] is 0.0219 ± 0.0034.

In the case of `COc1cc(C(=O)NC2CCN(C)CC2)ccc1Nc1ncc2c(n1)N(C1CCCC1)CC(F)(F)C(=O)N2C`, the normalised cell viability was found to be 0.354 ± 0.024 under setting [1]; 0.359 ± 0.031 under setting [2]; 0.73 ± 0.022 under setting [3]; 0.7627 ± 0.007 under setting [4]; 0.066 ± 0.0089 under setting [5]; 0.0695 ± 0.004 under setting [6].
